HepG2 viability – counter-screen for TGF-b inhibitors: cytotoxicity in HepG2 cells | Potency, µM (highest dose often 46.1 µM), without a hit: top-dose activity change, negative = cytotoxicity, most hits filed as cytotoxic | HepG2 CAGA-GFP viability, ATP luminescence, 18 h | actives 0.76% (n = 410,000); further: potency means the concentration at half of the fitted maximal effect
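CellTiter-Glo luminescence gave cytotoxicity after 18 hours at 37 degrees C. The cells were HepG2 CAGA-GFP in 1% FBS DMEM, stimulated with 500 pg/mL TGF-beta after compound addition. %Activity was normalised to no-cell wells (complete cell-killing) and DMSO (no toxicity), and curves were fitted and classified.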
Giardia kill – kills Giardia lamblia; actives 0.15% (n = 340,000); Giardia lamblia trophozoite viability; activity change, % at 7.66 µM, hits read low; in the data active means activity change below about -80%; inconclusive means between about -30% and that limit;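 further: parasites exposed to compound for two days anaerobically before the ATP read; on the % scale 0 is the no-effect control and ±100 the full control effect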
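Media and compound were dispensed first, then trophozoites at 100 cells/well; plates sat 48 hrs at 37 deg C without oxygen before ATP luminescence reagent was added and read after 15-30 min at room temperature.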
IL1B secr inh – blocks inflammasome-driven IL-1 beta release. THP-1 LPS/ATP IL-1B secretion, AlphaLISA, 16 h; hits give low values. activity change, % at 57.5 µM. actives 4.7% (n = 360,000); in the data active means activity change below about -50%; inconclusive means mostly about -30% to -49%; further: on the % scale 0 is the no-effect control and ±100 the full control effect
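Secreted IL-1B measured by AlphaLISA bead assay after 16 h compound exposure of THP-1 cells; compounds (final up to 57.5 uM) added 1 h before LPS (250 ng/mL) and ATP (1.25 mM) stimulation; lower signal means less secretion.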
HT1080-NT tox – kills 2HG-producing HT-1080-NT fibrosarcoma cells | HT-1080-NT fibrosarcoma viability, CellTiter-Glo ATP luminescence, 48 h | Potency, µM (top dose mostly 46.1 µM), without a hit: at the highest dose activity, negative = less viability, usual class: cytotoxic | actives 1.6% (n = 360,000);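 further: NT is the 2HG producing partner of a matched IDH1 knockdown line; potency means the concentration at half of the fitted maximal effect; 0% = DMSO-treated cells and -100% = media-only wells without cells; nearly all actives have a fitted effect of over 55% in size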
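Compounds were tested in concentration-response format on HT-1080-NT cells for 48 hours at 37 degrees C. Cell viability came from CellTiter-Glo luminescence; curves were classified by r2, response magnitude and activity.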
HT1080 IDH1KD tx – toxicity to HT-1080 IDH1 knockdown cells (counter line); HT-1080 IDH1 knockdown viability, ATP luminescence, 48 h; Potency, µM (titrated, usually from 46.1 µM), without a hit: at the highest dose activity, negative = toxicity, hits mostly cytotoxic; actives 2% (n = 360,000); AID 686971;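 further: potency means the concentration at half of the fitted maximal effect; 0% = DMSO wells and -100% = cell-free medium wells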
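IDH1KD HT-1080 cells, 750/well, RPMI + 5% FBS; compound pinned after 2 h settling; 48 h, 37 °C; CellTiter-Glo luminescence; % activity normalised to DMSO and no-cell wells; curves fitted, classed by r2 and efficacy.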
TGFb SMAD3 inh – TGF-b pathway inhibition | Potency, µM (titrated, usually from 46.1 µM), without a hit: at the highest dose activity, negative = inhibition, actives largely listed as inhibitors | actives 1.2% (n = 410,000) | AID 588855 | HepG2 CAGA-GFP TGF-b/SMAD3 reporter, GFP fluorescence, 18 h; TGF-beta stimulated, 500 pg/mL final; further: potency means the concentration at half of the fitted maximal effect; on the % scale 0 is the no-effect control and ±100 the full control effect; nearly all actives have a fitted effect of over 65% in size
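HEPG2 CAGA-GFP, 1000 cells/well; 2 h settle, 37 C; cpd via pin tool; TGF-b 500 pg/mL final; 18 h, 37 C; GFP imaging ex488/em500-530; %Activity normalised to -TGF-b and +DMSO controls; CRC fit, curve class.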
* marks the source's active call; other numbers are inactive results; ? = inconclusive; . = not tested or not shown; ! = a repeat was not active; [ ] = remark or other dose. Only some compounds are listed: those with a hit (about 6.5% of all), similar ones and a draw of the others. Unless noted, the call rests on the fitted dose curve; in most records, active means well fitted curve in the direction sought with a large enough effect; inconclusive means small, poorly fitted or top-dose-only effect, or another doubt; inactive means no such curve, though single readings can be large; an effect the other way counts as inactive or inconclusive.

SMILES | HepG2 viability | Giardia kill | IL1B secr inh | HT1080-NT tox | HT1080 IDH1KD tx | TGFb SMAD3 inh
O=C(c1ccco1)N1CCN(c2ncnc3scc(-c4cccs4)c23)CC1 | -38% | 1 | -9 | 11µM* | 7.9µM* | -18%
Oc1c(Cl)cc(Cl)c2cccnc12 | -22% | 9 | 126 | ? | 21µM* | ?
O=C(O)c1ccc(N/N=C/c2ccc(-c3ccccc3)cc2)cc1 | -12% | -6 | -17 | 16µM* | 10µM* | -11%
Nc1nonc1-n1nnc(C(=O)N/N=C/c2c(Cl)cccc2Cl)c1CN1CCOCC1 | 3% | -3 | 12 | ? | 1% | 1%
O=C(CSc1nc(-c2ccco2)cc(C(F)(F)F)n1)N1CCN(Cc2ccccc2)CC1 | -14% | -6 | -15 | 24% | -3% | ?
CC(=O)n1cc(N(C(=O)CCl)c2ccccc2)c2ccccc21 | 7.1µM* | 24 | -92* | 2.6µM* | 2.6µM* | 7.1µM*
Cc1cccc(CN2C(=O)[C@H]3Cc4c([nH]c5ccccc45)C(C)(C)N3C2=O)c1 | -28% | 17 | . | . | . | 11µM*
CCOC(=O)C1CCCN(C(=O)C(=O)Nc2ccc3nc4n(c(=O)c3c2)CCCCC4)C1 (stereo not given) | -27% | 0 | -1 | -7% | -3% | 0%
O=C(Nc1ccc(O)c2c(=O)cc(-c3cccc(Cl)c3)oc12)c1cccc(Cl)c1 | 2% | 12 | 5 | 10% | 2% | ?
Cc1ccc(NS(=O)(=O)c2cccs2)nc1 | -27% | -4 | -2 | 23% | 8% | -11%
Cc1nnc(SCc2ccccc2)n1N | 1% | -16 | 3 | 2% | 26% | 0%
COc1ccc(C(=O)C2CCCN(Cc3c[nH]c4ccccc34)C2)c(OC)c1 (stereo not given) | -55% | 11 | ? | ? | ? | ?
Cc1ccc(S(=O)(=O)CCSc2nc(C)cc(C)c2C#N)cc1 | -7% | -5 | 0 | ? | ? | -19%
COc1cc(NC(=O)C(Cc2ccccc2)n2cccc2)cc(OC)c1 (stereo not given) | -4% | 27 | -17 | -10% | -8% | ?
O=[N+]([O-])c1cnc(Sc2ccncn2)c([N+](=O)[O-])c1 | -99% | . | ? | -2% | -24% | ?
CCOC(=O)C1(Cc2ccccc2)CCN(Cc2cc(OC)c3c(c2)OCO3)CC1 | -29% | -14 | -83* | -16% | -18% | -26%
Cc1ccc(OCC(=O)Nc2ccc(N3CCN(C(=O)c4ccco4)CC3)cc2)cc1 | -19% | -1 | -59* | -18% | -15% | -24%
COc1ccccc1N1CCN(CC(=O)Nc2ccc(CN3CCCCC3)cc2)CC1 | -18% | -17 | -11 | 2% | -2% | -6%
C=CCN1C(=O)/C(=C2/Sc3ccccc3N2CC)SC1=S | -6% | 13 | 32 | -1% | 1% | 0%
O=C(CNC(=S)N(CCCN1CCOCC1)Cc1cccs1)NCc1ccccc1 | 3% | -14 | -21 | -3% | 0% | 8%
CC(C)(C)c1ccc(C(=O)N2CCC(C(=O)c3ccccc3)CC2)cc1 | -34% | 12 | -75* | -13% | -18% | ?
Cc1cccc(-c2n[nH]c(=S)n2/N=C/c2ccc(C)s2)c1 | -24% | 9 | 41 | ? | ? | -8%
O=C(COc1nsnc1N1CCOCC1)Nc1cccc(Cl)c1 | -2% | 17 | -2 | 7% | 0% | 19%
Cc1ccc(C(=O)/C=C/c2ccccc2[N+](=O)[O-])cc1 | -33% | -26 | -57* | ? | ? | ?
COc1cccc(CC(=O)OCC(=O)NCCc2ccc(F)cc2)c1 | 3% | 17 | 11 | 1% | 6% | -1%
SMILES | HepG2 viability | Giardia kill | IL1B secr inh | HT1080-NT tox | HT1080 IDH1KD tx | TGFb SMAD3 inh
COc1cccc(N(C(=O)c2cnccn2)C(C(=O)NC2CCCCC2)c2ccc(Cl)cc2)c1 (stereo not given) | -26% | 15 | -10 | -26% | -27% | -13%
CCCC(=O)Nc1ccc(C(=O)N2CCCC2)cc1 | -10% | 2 | 0 | 9% | 10% | -10%
CCOC(=O)C(C)Oc1cccc2c(=O)n(CC(=O)NCc3ccc(F)cc3)ccc12 (stereo not given) | 4% | -12 | 84 | ? | 0.58µM* | 0%
C[C@H]1CN([C@@H](C)CO)C(=O)c2cccc(NC(=O)C3CC3)c2O[C@H]1CN(C)Cc1ccc(C(F)(F)F)cc1 | 1% | 11 | -3 | -3% | -5% | 5%
C=CCOc1ccc(C(=O)c2ccccc2)c(OCC(=O)NC2(C#N)CCCC2)c1 | -10% | -3 | -60* | ? | -18% | 1%
COc1ccc(/C=C2/SC(=S)N(CCCC(=O)Nc3ccc(O)cc3)C2=O)cc1OC | -14% | 10 | -8 | -26% | -16% | -13%
COc1ccc(Br)cc1-c1nc(C)c(C(C)=O)n1O | -4% | 0 | 3 | 8% | 3%[9.24 µM] | -4%
C#CCOCCOCCOCCNc1nc(N2CCN(C(=O)CCCCCCCCCCNC(=O)[C@H](CCCCN)n3cc(CCO)nn3)CC2)nc(N2CCN(C(=O)CCCCCCCCCCNC(=O)[C@@H]([C@H](C)O)n3cc(C)nn3)CC2)n1 | -2% | -1 | -71* | -15% | -29% | -24%
CCc1ccc(NC(=O)CSc2nc3cc(C(=O)OC)ccc3c(=O)n2Cc2ccco2)cc1 | -1% | -9 | -8 | -14% | -5% | -5%
O=C(CSC1=NCCN1)NC1CCCCCC1 | -47% | -17 | -97* | -6% | -17% | ?
CCN1C(=O)[C@@H]2[C@@H]3CN(S(=O)(=O)c4ccc(C)cc4)[C@@H](c4ccccc4)[C@@H]3C(=O)C[C@@H]2C1=O | -20% | . | -9 | 16% | 19% | -8%
CCn1ccnc1CN(C)Cc1cn(-c2ccccc2)nc1-c1ccc(OC)cc1F | -32% | -3 | -74* | -19% | -30% | -17%
O=C(C=Cc1ccco1)c1cc(Cl)ccc1O | -28% | 11 | -91* | -1% | 7% | ?
CCCn1c2ccc(F)cc2c2nnc(SCCN3CCOCC3)nc21 | 2% | -7 | 2 | -16% | ? | 0%
COc1ccc(NC(=O)CSc2nc(O)c(C/C=C/c3ccccc3)c(=O)[nH]2)cc1 | -15% | . | . | . | . | 2%
COc1ccc(C(=O)c2sc3nc(C)cc(-c4cccs4)c3c2N)cc1 | -22% | -15 | ? | -12% | -21% | 45%
COc1ccc(/C=C/C(=O)Nc2ccc3nc4c(c(Nc5ccccc5OC)c3c2)CCCC4)cc1 | -84% | . | . | . | . | 7.1µM*
CC(O)(c1ccc(F)c(F)c1)c1nc(-c2cnc3ccccc3c2)cs1 (stereo not given) | -29% | . | 32 | ? | ? | 16µM*

Source: PubChem BioAssay (National Center for Advancing Translational Sciences (NCATS))
